Test results from PubChem BioAssay (NCI).
About 79,000 compounds went through this panel and 15% of them were active in at least one assay; those are over-represented in the sample as a whole. Calls of active or inactive are those of the source. Rule as the data show it: active = growth inhibition above about 70%; inactive = the rest.

Assays:
[1] = NCI Yeast Anticancer Drug Screen. Data for the rad52 strain (AID 147);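 also: 0% = growth of vehicle-treated control cultures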; conditions: S. cerevisiae rad52 mutant growth inhibition, active compounds read high
How it was run: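 Read-out: growth inhibition versus vehicle-treated controls. Cells were a DNA repair-deficient yeast strain treated with compounds.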

[2] = NCI Yeast Anticancer Drug Screen. Data for the wt1 strain (AID 149);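 also: 0% = growth of vehicle-treated wt1 cultures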; conditions: S. cerevisiae wt1 strain (SPY 50644) growth inhibition, active compounds read high
How it was run: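 Yeast wt1 strain exposed to compounds; growth inhibition measured relative to vehicle-treated controls.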

[3] = NCI Yeast Anticancer Drug Screen. Data for the rad50EPP+ strain (AID 151);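 also: 0% = growth of vehicle-treated control cultures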; conditions: S. cerevisiae rad50 mutant strain, active compounds read high
How it was run: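 Growth inhibition read against vehicle controls in rad50EPP+ yeast, a strain altered in DNA damage repair, after compound exposure.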

[4] = NCI Yeast Anticancer Drug Screen. Data for the mgt1 strain (AID 153); conditions: S. cerevisiae mgt1 mutant growth inhibition, active compounds read high
How it was run: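 mgt1 yeast grown with test compound; read-out is growth inhibition versus vehicle-treated cultures.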

[5] = NCI Yeast Anticancer Drug Screen. Data for the rad50 strain (AID 155);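 also: 0% = growth of vehicle-only cultures of the same strain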; conditions: S. cerevisiae rad50 strain growth inhibition, active compounds read high
How it was run: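 Yeast carrying a defined DNA repair defect were exposed to test compounds, and growth was compared with vehicle-treated controls to give percent inhibition.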

[6] = NCI Yeast Anticancer Drug Screen. Data for the mec2-1 strain (AID 157); conditions: S. cerevisiae mec2-1 strain, active compounds read high
How it was run: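 Yeast mec2-1 mutant treated with compound. Readout: growth inhibition vs vehicle controls.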

[7] = NCI Yeast Anticancer Drug Screen. Data for the rad14 strain (AID 159);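 also: 0% = growth of vehicle-treated control cultures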; conditions: S. cerevisiae rad14 strain growth inhibition, active compounds read high
How it was run: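 Yeast cells carrying a defined DNA-repair defect were exposed to compounds, and growth inhibition was calculated relative to vehicle-treated control cultures.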

[8] = NCI Yeast Anticancer Drug Screen. Data for the sgs1 mgt1 strain (AID 161);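 also: 0% = growth of cultures given vehicle only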; conditions: S. cerevisiae sgs1 mgt1 strain, active compounds read high
How it was run: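 Inhibition of yeast growth, normalised to vehicle-treated controls, is reported for a strain bearing genetic alterations in DNA damage repair.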

[9] = NCI Yeast Anticancer Drug Screen. Data for the CLN2oe strain (AID 163);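 also: 0% = growth of vehicle-only control cultures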; conditions: S. cerevisiae CLN2oe strain, active compounds read high
How it was run: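 Read-out: yeast growth inhibition, expressed relative to vehicle-only controls. The strain bears an engineered cell-cycle alteration.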

[10] = NCI Yeast Anticancer Drug Screen. Data for the cln2 rad14 strain (AID 165);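 also: 0% = growth equal to vehicle treated cultures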; conditions: S. cerevisiae cln2 rad14 strain, active compounds read high
How it was run: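 cln2 rad14 yeast strain; compound exposure; growth inhibition read vs vehicle controls.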

[11] = NCI Yeast Anticancer Drug Screen. Data for the bub3 strain (AID 167); conditions: S. cerevisiae bub3 mutant strain, active compounds read high
How it was run: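 Compounds were applied to a genetically altered yeast strain carrying a cell-cycle control defect. Growth inhibition was scored against vehicle-treated controls.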

[12] = NCI Yeast Anticancer Drug Screen. Data for the wt2 strain (AID 169);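 also: 0% = growth of vehicle-treated yeast cultures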; conditions: S. cerevisiae wt2 strain growth inhibition, active compounds read high
How it was run: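 Read-out: growth inhibition versus vehicle-treated control cultures after compound exposure of the yeast strain.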

[13] = NCI Yeast Anticancer Drug Screen. Data for the mlh1 strain (AID 171);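 also: 0% = growth of vehicle-treated control cultures of the same strain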; conditions: S. cerevisiae mlh1 strain growth inhibition, active compounds read high
How it was run: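 Read-out: growth inhibition versus vehicle controls. Strain: engineered yeast with a defined DNA repair or cell cycle defect, compound-treated.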

[14] = NCI Yeast Anticancer Drug Screen. Data for the sgs1 strain (AID 173);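 also: 0% = growth of vehicle-only control cultures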; conditions: S. cerevisiae sgs1 mutant, active compounds read high
How it was run: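 Read-out: yeast growth inhibition relative to vehicle controls, following compound exposure of a strain with a defined DNA repair/cell cycle alteration.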

[15] = NCI Yeast Anticancer Drug Screen. Data for the mlh1 rad18 strain (AID 175); conditions: S. cerevisiae mlh1 rad18 strain growth inhibition, active compounds read high
How it was run: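 Yeast w/ defined DNA-repair lesions; compound exposure; growth vs vehicle controls → % inhibition.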

[16] = NCI Yeast Anticancer Drug Screen. Data for the rad18 strain (AID 177); conditions: S. cerevisiae rad18 mutant growth inhibition, active compounds read high
How it was run: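 Readout: growth inhibition vs vehicle controls. Cells: genetically altered yeast strain, DNA repair defect.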

[17] = at 5.0 µM (retest, dose inferred, filed as 0.5)
[18] = at 50.0 µM (retest, dose inferred, filed as 5.0)

Measured: growth inhibition

O=c1c2ccccc2nc(-c2ccc(Cl)cc2)n1O
active: [1]; at 1.2 µM 81% | [1]; at 3.7 µM 95% | [1]; at 11.0 µM 96% | [1]; at 33.0 µM 96% | [1]; at 100.0 µM 94% | [2]; at 3.7 µM 89% | [2]; at 11.0 µM 96% | [2]; at 33.0 µM 96% | [2]; at 100.0 µM 96% | [3]; at 3.7 µM 85% | [3]; at 11.0 µM 91% | [3]; at 33.0 µM 91% | [3]; at 100.0 µM 90% | [4]; at 3.7 µM 90% | [4]; at 11.0 µM 94% | [4]; at 33.0 µM 94% | [4]; at 100.0 µM 93% | [5]; at 1.2 µM 80% | [5]; at 3.7 µM 93% | [5]; at 11.0 µM 96% | [5]; at 33.0 µM 95% | [5]; [18] 98% | [5]; at 50.0 µM 97% | [5]; at 100.0 µM 95% | [6]; at 11.0 µM 83% | [6]; at 33.0 µM 84% | [6]; [18] 97% | [6]; at 50.0 µM 96.7% | [6]; at 100.0 µM 88% | [7]; at 1.2 µM 98% | [7]; at 3.7 µM 98% | [7]; at 11.0 µM 98% | [7]; at 33.0 µM 98% | [7]; at 100.0 µM 98% | [8]; [18] 98% | [8]; at 50.0 µM 96.7% | [9]; at 33.0 µM 73% | [9]; at 100.0 µM 71% | [10]; [18] 84% | [10]; at 50.0 µM 87.8% | [11]; at 3.7 µM 75% | [11]; at 11.0 µM 78% | [11]; at 33.0 µM 82% | [11]; [18] 97% | [11]; at 50.0 µM 87.5% | [11]; at 100.0 µM 72% | [12]; at 1.2 µM 92% | [12]; at 3.7 µM 96% | [12]; at 11.0 µM 96% | [12]; at 33.0 µM 96% | [12]; at 100.0 µM 96% | [13]; at 1.2 µM 72% | [13]; at 3.7 µM 90% | [13]; at 11.0 µM 93% | [13]; at 33.0 µM 92% | [13]; at 100.0 µM 94% | [14]; at 1.2 µM 96% | [14]; at 3.7 µM 96% | [14]; at 11.0 µM 97% | [14]; at 33.0 µM 96% | [14]; at 100.0 µM 95% | [15]; [18] 98% | [15]; at 50.0 µM 96.1% | [16]; at 1.2 µM 94% | [16]; at 3.7 µM 96% | [16]; at 11.0 µM 97% | [16]; at 33.0 µM 96% | [16]; at 100.0 µM 95%
inactive: [2]; at 1.2 µM 61% | [3]; at 1.2 µM 47% | [4]; at 1.2 µM 60% | [5]; [17] 28% | [6]; at 1.2 µM 50% | [6]; at 3.7 µM 56% | [6]; [17] 10% | [8]; [17] 46% | [9]; at 1.2 µM 21% | [9]; at 3.7 µM 26% | [9]; at 11.0 µM 66% | [10]; [17] -23% | [11]; at 1.2 µM 62% | [11]; [17] 23% | [15]; [17] 48%

CCC(/C=C/c1ccccc1)=N\Nc1ccc(Cl)c(Cl)c1
active: [1]; at 33.0 µM 87% | [1]; at 100.0 µM 92% | [2]; at 100.0 µM 93% | [4]; at 100.0 µM 95% | [5]; at 33.0 µM 89% | [5]; [18] 89% | [5]; at 50.0 µM 95.5% | [5]; at 100.0 µM 91% | [6]; [18] 81% | [6]; at 50.0 µM 72.5% | [6]; at 100.0 µM 92% | [7]; at 100.0 µM 94% | [8]; [18] 74% | [8]; at 50.0 µM 82.5% | [9]; at 100.0 µM 89% | [10]; [18] 71% | [10]; at 50.0 µM 85.7% | [11]; at 33.0 µM 85% | [11]; [18] 93% | [11]; at 50.0 µM 94.3% | [11]; at 100.0 µM 91% | [12]; at 100.0 µM 95% | [13]; at 100.0 µM 94% | [14]; at 100.0 µM 95% | [15]; [18] 93% | [15]; at 50.0 µM 91.3% | [16]; at 100.0 µM 95%
inactive: [1]; at 1.2 µM 7% | [1]; at 3.7 µM 11% | [1]; at 11.0 µM 17% | [2]; at 1.2 µM 0% | [2]; at 3.7 µM -3% | [2]; at 11.0 µM -4% | [2]; at 33.0 µM 24% | [3]; at 1.2 µM 9% | [3]; at 3.7 µM 20% | [3]; at 11.0 µM 28% | [3]; at 33.0 µM 29% | [3]; at 100.0 µM 29% | [4]; at 1.2 µM -3% | [4]; at 3.7 µM 4% | [4]; at 11.0 µM -4% | [4]; at 33.0 µM -3% | [5]; at 1.2 µM 26% | [5]; at 3.7 µM 36% | [5]; [17] 7% | [5]; at 11.0 µM 22% | [6]; at 1.2 µM -2% | [6]; at 3.7 µM -1% | [6]; [17] -1% | [6]; at 11.0 µM -5% | [6]; at 33.0 µM 22% | [7]; at 1.2 µM 2% | [7]; at 3.7 µM 0% | [7]; at 11.0 µM -6% | [7]; at 33.0 µM 10% | [8]; [17] 3% | [9]; at 1.2 µM -2% | [9]; at 3.7 µM -8% | [9]; at 11.0 µM -9% | [9]; at 33.0 µM 36% | [10]; [17] 1% | [11]; at 1.2 µM -2% | [11]; at 3.7 µM 2% | [11]; [17] 2% | [11]; at 11.0 µM 14% | [12]; at 1.2 µM -2% | [12]; at 3.7 µM -5% | [12]; at 11.0 µM 7% | [12]; at 33.0 µM 22% | [13]; at 1.2 µM -4% | [13]; at 3.7 µM -2% | [13]; at 11.0 µM 0% | [13]; at 33.0 µM 39% | [14]; at 1.2 µM -3% | [14]; at 3.7 µM -17% | [14]; at 11.0 µM 17% | [14]; at 33.0 µM 67% | [15]; [17] 9% | [16]; at 1.2 µM 6% | [16]; at 3.7 µM 16% | [16]; at 11.0 µM 8% | [16]; at 33.0 µM 43%
